This is a sample that favours compounds with a hit; in the whole collection about 5.4% have one here.
beta cell repl – induces beta-cell replication in MIN6 cells | MIN6 cells proliferation, ATPlite luminescence, 48 h; cells starved in 0.2% serum; 100% = growth in 10% serum | proliferation, % at 10 µM | 0.29% of 330,000 active | AID 2380;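 active means compounds whose signal lies at least 3.5 SD above the mean of all wells on their plate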
SMARCA2 act – activators of SMARCA2 function; MG213 cells, MMTV-luciferase reporter, dexamethasone, overnight; activation, % at 9.1 µM; 1% of 370,000 active; in the data active means activation above about 7.8%
JMJD2C inh – human JMJD2C demethylase inhibition | GST-JMJD2C(1-420) H3K9me3 demethylation, DELFIA europium | inhibition, % at 2.35 µM | 0.069% of 330,000 active | AID 2099;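 active means more than half of a compound's replicate wells show inhibition beyond 50%, single wells judged on their own value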;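 further: signal counts dimethyl H3K9 product captured on neutravidin plate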
M18AAP inhibitor – PfM18AAP enzyme inhibition; recombinant PfM18AAP, H-Glu-NHMec fluorogenic cleavage; inhibition, % at 7.35 µM; 1.2% of 290,000 active;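 active means inhibition above the campaign mean inhibition over all tested compounds plus 3 SD, cut at about 28% in these data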
Exocytosis inh – lytic granule exocytosis inhibition; TALL-104 LAMP-1 surface exposure, flow cytometry; cells stimulated with thapsigargin and PMA; inhibition, % at 10 µM; 0.66% of 360,000 active; AID 651702;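 active means inhibition above about 55%, limit read from the data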
ALR inh – human ALR oxidase inhibition via reduced H2O2; purified ALR, DTT oxidation, H2O2 HRP-luminol luminescence; inhibition, % (no concentration beside the values); 3.8% of 290,000 active; AID 485317;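 active means mean replicate inhibition above about 79%, with every replicate also reaching it, limit read from the data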
Target sequence (P55789 whole entry, looked up): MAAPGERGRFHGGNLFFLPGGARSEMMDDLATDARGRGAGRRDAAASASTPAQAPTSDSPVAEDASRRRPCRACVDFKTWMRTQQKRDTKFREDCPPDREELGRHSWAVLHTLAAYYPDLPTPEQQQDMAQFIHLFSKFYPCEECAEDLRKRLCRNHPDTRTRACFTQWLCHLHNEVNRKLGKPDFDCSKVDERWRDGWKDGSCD
Numbers stand for hits; . = inactive; ? = inconclusive; / = no result given.

SMILES	beta cell repl	SMARCA2 act	JMJD2C inh	M18AAP inhibitor	Exocytosis inh	ALR inh
Nc1cc(C(=O)O)ccc1Nc1ccc(F)c(F)c1	.	.	.	.	.	96.8
O=C(CN1N=C(c2ccccc2)CCC1=O)NCc1ccccc1	.	.	.	.	.	.
O=C1/C(=C/c2cccnc2)SC(=S)N1c1ccccc1	.	.	.	.	.	.
CC1(C)Cc2ccccc2-c2nnc(SCc3ccccc3)n21	.	.	.	.	.	/
Nc1ccc2nc(CCc3ccccc3)[nH]c2c1	.	.	.	.	.	99
COc1ccc(CNC(=O)Nc2nnc([C@@H]3C[C@H](O)[C@@H](CO)O3)s2)cc1	/	.	/	/	.	/
Cc1c(C(=O)c2ccc(N(C)C)cc2)c2ccccn2c1CCC#N	.	.	.	.	.	98.2
CC1(C)CC2(C)OC2C2(C1)N=NC(=Nc1ccccc1)O2 (configuration not stated)	/	/	/	/	.	/
O=C(O)c1ccccc1Nc1ccccc1	.	.	/	/	.	99.1
COC(=O)[C@H](Cc1ccccc1)NC(=O)[C@H]1O[C@@H](n2cnc3c(=O)[nH]c(N)nc32)[C@H](O)[C@@H]1O	/	.	/	/	/	/
COC(=O)[C@H](CC(C)C)N(Cc1cn(Cc2ccccc2)nn1)S(=O)(=O)c1ccc(F)cc1Br	/	.	/	/	/	/
Cc1[nH]c2ccccc2c1CCC(N)=O	.	.	.	.	.	99
Cc1cc(C(=O)Nc2ccccc2C(=O)O)oc1C	.	.	.	.	.	97.6
CCOC(=O)c1c(C)[nH]c(N=Nc2ccccc2)c1C	.	.	.	.	.	87
CCCc1cc(C(=O)Nc2cccc(C(C)=O)c2)no1	.	7.9	.	.	.	.
O=C(CCN1CCCCC1)c1ccccc1	.	.	.	.	.	.
O=C(/C=C/c1ccco1)NC(=S)NNC(=O)c1ccco1	.	.	/	.	.	97.9
O=C(NNC(=S)Nc1ccc(Cl)c(Cl)c1)c1cccc([N+](=O)[O-])c1	.	.	.	.	.	98
Brc1ccccc1-c1nnc(SCc2nc3ccccc3s2)o1	.	.	.	.	.	96.3
CC(C)[C@H](NC(=O)c1ccc(Cl)cc1Cl)C(=O)N1CCC[C@H]1C(=O)NCCc1ccccc1Cl	/	.	/	/	/	/
COc1ccc(Cc2c(-c3ccc(OC)c(OC)c3)nc3ccc(C)cn23)c(C)c1	/	.	/	/	.	/
CN(c1ccccc1)S(=O)(=O)c1ccc(C(=O)Nc2nnc(C3=COCCO3)o2)cc1	.	.	.	.	.	98
O=C(COC(=O)CSc1ccc([N+](=O)[O-])cc1)NCC1CCCO1 (configuration not stated)	.	.	.	.	.	99
Cc1cccc(NC(=O)CCS(=O)(=O)c2ccc3nc(C)sc3c2)c1	/	.	/	/	.	/
CC1(c2ccccc2)NC(=O)N(CC(=O)Nc2ccccc2N2CCCC2)C1=O (configuration not stated)	.	.	.	/	.	/
SMILES	beta cell repl	SMARCA2 act	JMJD2C inh	M18AAP inhibitor	Exocytosis inh	ALR inh
COC(=O)[C@]12CCCCC=C1N(CCc1ccc(OC)c(OC)c1)C(=O)[C@H](CC(=O)N1CCOCC1)C2	/	.	/	/	.	/
NC(=S)N/N=C/c1cccc(O)c1O	.	.	.	40.0	.	98.2
Cc1ccc(/C=N/NC(=O)Cc2cccn2C)cc1	.	.	.	.	.	.
CSc1cccc(NC(=O)CCC(=O)O)c1	.	.	.	.	.	.
Cc1cc(NC(=O)c2sc3ccccc3c2O)no1	.	.	.	.	.	.
Cn1c(N/N=C/c2cccs2)nc2c1c(=O)n(Cc1ccccc1)c(=O)n2C	.	.	.	.	.	?
Cc1cc(C)c(O)c(-c2cc(C(=O)NCCc3ccc(S(N)(=O)=O)cc3)[nH]n2)c1	.	.	.	.	63	.
Cc1ccc(Nc2ccc(N)cc2S(=O)(=O)O)cc1	.	.	.	.	.	100
CCCCNC(=O)C[C@H]1C[C@@]2(C(=O)OC)C(=C[C@H](C3CCCC3)O[C@@H]2C)N(Cc2ccc(Cl)cc2Cl)C1=O	/	.	/	/	/	/
Cc1cccc(-c2nc(CSCC(=O)N3CCN(Cc4ccc5c(c4)OCO5)CC3)c(C)o2)c1	.	.	.	.	.	98
O=C(/C=C/c1ccco1)NCC(=O)N/N=C/c1ccc([N+](=O)[O-])cc1	.	.	.	.	.	.
CC1(C)Nc2cccc3cccc(c23)N1	/	.	/	/	63	/
CSC(=NC#N)N1CCN(c2ccccc2)CC1	.	.	.	.	.	76
CCCS(=O)(=O)NC(=O)C1(C)CCCN(C(=O)c2c(OC)cccc2OC)C1 (configuration not stated)	/	.	/	/	.	/
CC(=O)CSc1ncnc2sc3c(c12)CCC3	.	.	.	.	.	94
O=[N+]([O-])c1ccc(S(=O)(=O)N2CCN=C2SCc2ccc(F)cc2)cc1	.	.	?	.	.	.
O=S1(=O)CC(N2CCC(Cc3ccccc3)CC2)CN1C1CCCCC1 (configuration not stated)	/	.	/	/	.	/
O=C(OCc1cn(Cc2ccccc2)nn1)N1CCOCC1	/	.	/	/	/	/
Cc1ccc(N2C(=O)CSCC2=O)cc1	.	.	.	.	.	.
O=S1(=O)c2c(NCc3ccco3)cccc2Oc2ccccc2CN1Cc1cn(Cc2ccc(Cl)cc2)nn1	/	.	/	/	/	/
CC(=O)Nc1ccc(SC[C@H](C)CN2CC[C@H](C(C)(C)C)CCC2=O)cc1	.	.	.	/	.	99
COc1cc(CNc2ccc(O)cc2)cc(Br)c1OCc1ccccc1	.	.	.	.	.	.
COc1ccc(C(=O)NC(=S)NNC(=O)c2cccnc2)cc1	.	.	.	.	.	99
O=C(NN=C1CCCC1)c1sc2ccccc2c1Cl	.	.	.	.	.	.
Cc1ccc(-c2nc3ccccc3nc2NN)cc1	.	.	.	31	.	.
Cn1c(=O)c(NCCO)c2c3c(cccc31)C(=O)c1ccccc1-2	.	.	.	.	.	.
C[C@@H]1ON(C)[C@H]2C[C@H]3c4cc(-c5ccccc5)ccc4CCN3C[C@@H]12	/	.	/	/	/	/
CC1(Br)C(Sc2ccccc2[N+](=O)[O-])=Nc2ccccc21 (configuration not stated)	/	.	/	/	72	/
c1ccc2c(c1)[nH]c1c(NCC3CCCO3)ncnc12 (configuration not stated)	.	.	.	.	.	82
N#Cc1ccc2nc(-c3ccc(CN4CCC(c5nc6ccccc6[nH]5)CC4)cc3)c(-c3ccccc3)nc2c1	/	.	/	/	/	/

Source: PubChem BioAssay
